Source: PubChem BioAssay (EPA / NIEHS)
Records with an inconclusive call do not appear. The source holds several records for some structures; these can differ, active in one and inactive in another. The source made the active and inactive calls. How the source made its calls: active means hit-call score of the fitted dose curve at least 0.9, where 1 is the maximum; inconclusive means response in the unintended direction; inactive means score below 0.9.

Columns and labels:
[1] = molecular target: Peroxisome proliferator-activated receptor gamma (Homo sapiens) (UniProt P37231); test: NVS_NR_hPPARg: NovaScreen (NVS) Nuclear Receptor Binding Assay for human Peroxisome Proliferator-activated Receptor gamma (PPARg) (AID 2283370)
In short: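 Cell-free fluorescence polarization binding to human PPARg protein, read 2 h after dosing. Primary screen in duplicate at 25 uM, actives followed in concentration series; loss of signal relative to DMSO scored.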

[2] = molecular target: guinea pig Sigma Receptor, Non-selective Binding, SIGMAR1 (gene 100135589) (UniProt Q60492); test: NVS_OR_gSIGMA_NonSelective: NovaScreen (NVS) Nuclear Receptor Binding Assay for guinea pig Sigma Receptor, Non-selective Binding (AID 2283367)
In short: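 Guinea pig brain membranes, cell-free radioligand binding; read 1 h after dosing by filter-based scintillation counting. Loss of signal vs DMSO baseline taken as displacement. Primary screen single concentration 25 uM in duplicate; actives retested in concentration series.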

[3] = molecular target: rat Androgen Receptor (AR), Ar (gene 24208) (UniProt P15207); test: NVS_NR_rAR: NovaScreen (NVS) Nuclear Receptor Binding Assay for rat Androgen Receptor (AR) (AID 2283366)
In short: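 Cell-free radioligand binding on extracts of prostate from testosterone-pretreated rats, read by filter-based scintillation counting 18 h after dosing. Loss of bound signal fitted positively versus DMSO; primary screen in duplicate at 25 uM, actives followed up in concentration series.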

[4] = molecular target: human Adenosine Transporter (Adot), SLC29A1 (gene 2030) (UniProt Q99808); test: NVS_TR_hAdoT: NovaScreen (NVS) Transporter Assay for human Adenosine Transporter (Adot) (AID 2283368)
In short: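 U937-derived membranes, cell-free radioligand binding, filter scintillation 1 h after dosing. 25 uM duplicate screen; hits (e.g. 30% inhibition) run in concentration-response up to 50 uM; loss of signal versus DMSO.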

[5] = test system: guinea pig Dopamine Transporter (DAT), gene 100714898; test: NVS_TR_gDAT: NovaScreen (NVS) Transporter Assay for guinea pig Dopamine Transporter (DAT) (AID 2283369);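 further: active compounds lower bound radioligand signal relative to DMSO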
In short: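 Guinea pig striatal membranes, cell-free radioligand binding with filter-based scintillation counting, read 2 h after dosing. Loss of signal versus DMSO baseline; single-concentration primary (25 uM) then concentration-response up to 50 uM.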

[6] = molecular target: human Serotonin Transporter (SERT), SLC6A4 (gene 6532) (UniProt P31645); test: NVS_TR_hSERT: NovaScreen (NVS) Transporter Assay for human Serotonin Transporter (SERT) (AID 2283372)
In short: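 Radioligand binding to native SERT in human platelet membranes, read by filter-based scintillation counting 1 h after dosing. Primary screen in duplicate at 25 uM; actives followed up in concentration series; loss of signal versus DMSO baseline.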

[7] = test system: rat Norepinephrine Transporter (NET), gene 83511; test: NVS_TR_rNET: NovaScreen (NVS) Transporter Assay for rat Norepinephrine Transporter (NET) (AID 2283373)
In short: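 Rat forebrain membranes; radioligand binding measured by filter-based scintillation counting 1 hour after dosing. Loss of specific binding versus DMSO baseline scored; primary screen in duplicate at 25 uM, actives followed up in concentration series.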

[8] = molecular target: human Dopamine Transporter (DAT), SLC6A3 (gene 6531) (UniProt Q01959); test: NVS_TR_hDAT: NovaScreen (NVS) Transporter Assay for human Dopamine Transporter (DAT) (AID 2283374);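 further: activity means loss of bound radioligand signal relative to DMSO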
In short: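 Cell-free radioligand binding to extracted human DAT protein, read 1 h after dosing by filter-based scintillation counting. Loss of specific binding scored against DMSO baseline; primary screen in duplicate at 25 uM, actives then run in concentration series.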

[9] = molecular target: Nuclear receptor subfamily 1 group I member 2 (Homo sapiens) (UniProt O75469); test: NVS_NR_hPXR: NovaScreen (NVS) Nuclear Receptor Binding Assay for human Pregnane X Receptor (PXR) (AID 2283365);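 further: a drop in FRET signal versus DMSO baseline means the compound binds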
In short: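 Cell-free TR-FRET binding assay with extracted human PXR protein, read 2 h after dosing. Primary screen run in duplicate at 25 uM, actives followed in concentration series; loss of signal fitted against DMSO baseline.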

human Dopamine Transporter (DAT), SLC6A3 (gene 6531), sequence (Q01959 whole entry, looked up): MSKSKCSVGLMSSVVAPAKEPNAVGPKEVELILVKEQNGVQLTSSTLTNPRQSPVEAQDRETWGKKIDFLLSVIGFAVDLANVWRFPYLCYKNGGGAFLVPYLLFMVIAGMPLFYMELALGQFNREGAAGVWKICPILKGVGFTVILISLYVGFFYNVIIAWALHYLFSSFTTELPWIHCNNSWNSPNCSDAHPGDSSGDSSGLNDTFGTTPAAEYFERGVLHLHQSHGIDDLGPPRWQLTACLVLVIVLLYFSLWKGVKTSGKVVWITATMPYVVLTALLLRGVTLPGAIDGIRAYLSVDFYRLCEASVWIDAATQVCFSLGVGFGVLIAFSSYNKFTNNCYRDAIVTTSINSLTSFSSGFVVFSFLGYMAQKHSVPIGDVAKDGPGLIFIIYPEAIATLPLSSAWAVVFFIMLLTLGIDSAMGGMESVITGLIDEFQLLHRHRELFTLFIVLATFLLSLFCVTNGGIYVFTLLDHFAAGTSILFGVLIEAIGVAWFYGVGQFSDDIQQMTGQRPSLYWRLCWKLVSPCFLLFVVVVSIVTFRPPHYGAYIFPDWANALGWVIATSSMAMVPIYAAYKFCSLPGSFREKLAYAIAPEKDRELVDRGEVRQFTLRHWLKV
Peroxisome proliferator-activated receptor gamma (Homo sapiens), sequence (P37231 whole entry, looked up): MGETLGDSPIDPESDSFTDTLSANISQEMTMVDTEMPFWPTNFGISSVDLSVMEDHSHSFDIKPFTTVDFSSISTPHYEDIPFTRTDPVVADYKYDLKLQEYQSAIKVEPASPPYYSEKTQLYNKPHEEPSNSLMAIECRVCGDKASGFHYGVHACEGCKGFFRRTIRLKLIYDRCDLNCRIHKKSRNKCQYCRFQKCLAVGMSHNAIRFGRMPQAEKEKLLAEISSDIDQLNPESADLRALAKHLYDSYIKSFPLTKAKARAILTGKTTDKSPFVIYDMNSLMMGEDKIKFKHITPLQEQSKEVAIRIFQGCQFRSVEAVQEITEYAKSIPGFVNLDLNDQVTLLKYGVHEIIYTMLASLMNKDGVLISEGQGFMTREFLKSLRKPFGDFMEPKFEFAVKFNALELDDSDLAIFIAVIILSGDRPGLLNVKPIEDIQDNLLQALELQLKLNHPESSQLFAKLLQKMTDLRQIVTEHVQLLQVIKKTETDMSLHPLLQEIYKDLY
guinea pig Sigma Receptor, Non-selective Binding, SIGMAR1 (gene 100135589), sequence (Q60492 whole entry, looked up): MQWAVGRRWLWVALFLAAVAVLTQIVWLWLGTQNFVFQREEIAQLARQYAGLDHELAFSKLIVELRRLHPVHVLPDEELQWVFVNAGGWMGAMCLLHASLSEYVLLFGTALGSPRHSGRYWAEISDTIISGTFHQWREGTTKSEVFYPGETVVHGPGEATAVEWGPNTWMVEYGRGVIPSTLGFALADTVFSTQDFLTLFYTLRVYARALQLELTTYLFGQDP
Nuclear receptor subfamily 1 group I member 2 (Homo sapiens), sequence (O75469 whole entry, looked up): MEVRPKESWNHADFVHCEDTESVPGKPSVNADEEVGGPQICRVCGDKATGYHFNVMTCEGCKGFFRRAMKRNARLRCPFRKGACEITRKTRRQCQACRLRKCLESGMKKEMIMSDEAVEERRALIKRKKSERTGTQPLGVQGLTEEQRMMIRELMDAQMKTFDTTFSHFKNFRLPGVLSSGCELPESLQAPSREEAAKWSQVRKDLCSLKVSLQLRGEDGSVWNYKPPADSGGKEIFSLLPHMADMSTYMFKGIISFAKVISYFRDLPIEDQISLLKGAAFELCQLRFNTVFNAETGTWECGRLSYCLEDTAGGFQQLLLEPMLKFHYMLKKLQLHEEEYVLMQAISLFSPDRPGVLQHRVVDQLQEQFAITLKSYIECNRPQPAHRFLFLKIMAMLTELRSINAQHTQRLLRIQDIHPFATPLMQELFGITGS
rat Androgen Receptor (AR), Ar (gene 24208), sequence (P15207 whole entry, looked up): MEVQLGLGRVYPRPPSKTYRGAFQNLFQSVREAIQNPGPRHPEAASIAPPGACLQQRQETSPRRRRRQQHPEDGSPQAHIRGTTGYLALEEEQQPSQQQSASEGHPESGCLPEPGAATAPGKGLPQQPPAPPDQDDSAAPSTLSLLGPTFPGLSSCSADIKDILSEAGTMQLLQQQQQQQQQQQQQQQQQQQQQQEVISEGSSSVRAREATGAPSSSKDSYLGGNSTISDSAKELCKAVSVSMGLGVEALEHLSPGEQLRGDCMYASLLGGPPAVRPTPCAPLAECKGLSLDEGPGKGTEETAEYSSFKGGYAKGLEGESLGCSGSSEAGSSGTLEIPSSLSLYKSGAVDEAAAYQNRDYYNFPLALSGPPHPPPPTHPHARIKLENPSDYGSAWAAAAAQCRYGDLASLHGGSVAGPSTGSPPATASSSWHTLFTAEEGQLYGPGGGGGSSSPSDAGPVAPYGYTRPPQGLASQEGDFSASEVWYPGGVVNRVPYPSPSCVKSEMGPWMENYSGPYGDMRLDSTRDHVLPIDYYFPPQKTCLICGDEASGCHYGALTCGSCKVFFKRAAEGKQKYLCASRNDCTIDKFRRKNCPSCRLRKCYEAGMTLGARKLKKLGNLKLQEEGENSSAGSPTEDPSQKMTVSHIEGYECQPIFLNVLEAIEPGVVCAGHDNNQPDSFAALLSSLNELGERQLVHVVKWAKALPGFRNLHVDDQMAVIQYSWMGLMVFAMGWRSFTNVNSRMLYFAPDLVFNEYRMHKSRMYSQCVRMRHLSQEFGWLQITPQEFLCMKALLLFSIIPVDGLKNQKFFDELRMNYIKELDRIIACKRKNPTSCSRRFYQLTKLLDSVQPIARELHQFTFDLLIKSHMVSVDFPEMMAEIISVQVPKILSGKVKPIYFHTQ
human Serotonin Transporter (SERT), SLC6A4 (gene 6532), sequence (P31645 whole entry, looked up): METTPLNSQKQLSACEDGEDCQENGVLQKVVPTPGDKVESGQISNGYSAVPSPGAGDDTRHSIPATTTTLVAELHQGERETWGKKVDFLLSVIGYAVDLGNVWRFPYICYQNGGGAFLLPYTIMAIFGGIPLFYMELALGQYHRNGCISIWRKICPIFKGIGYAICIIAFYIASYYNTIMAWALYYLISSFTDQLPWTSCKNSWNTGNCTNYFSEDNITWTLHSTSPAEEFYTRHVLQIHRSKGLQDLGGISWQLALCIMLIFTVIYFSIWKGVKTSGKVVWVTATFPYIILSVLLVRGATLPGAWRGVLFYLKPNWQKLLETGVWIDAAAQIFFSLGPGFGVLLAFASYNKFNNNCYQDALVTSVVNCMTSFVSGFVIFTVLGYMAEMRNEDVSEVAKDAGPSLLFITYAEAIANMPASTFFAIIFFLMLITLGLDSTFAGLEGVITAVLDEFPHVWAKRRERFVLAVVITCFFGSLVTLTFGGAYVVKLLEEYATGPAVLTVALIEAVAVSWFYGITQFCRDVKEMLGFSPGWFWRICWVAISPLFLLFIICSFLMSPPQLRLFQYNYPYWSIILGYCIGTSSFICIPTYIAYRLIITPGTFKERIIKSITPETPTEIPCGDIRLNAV
human Adenosine Transporter (Adot), SLC29A1 (gene 2030), sequence (Q99808 whole entry, looked up): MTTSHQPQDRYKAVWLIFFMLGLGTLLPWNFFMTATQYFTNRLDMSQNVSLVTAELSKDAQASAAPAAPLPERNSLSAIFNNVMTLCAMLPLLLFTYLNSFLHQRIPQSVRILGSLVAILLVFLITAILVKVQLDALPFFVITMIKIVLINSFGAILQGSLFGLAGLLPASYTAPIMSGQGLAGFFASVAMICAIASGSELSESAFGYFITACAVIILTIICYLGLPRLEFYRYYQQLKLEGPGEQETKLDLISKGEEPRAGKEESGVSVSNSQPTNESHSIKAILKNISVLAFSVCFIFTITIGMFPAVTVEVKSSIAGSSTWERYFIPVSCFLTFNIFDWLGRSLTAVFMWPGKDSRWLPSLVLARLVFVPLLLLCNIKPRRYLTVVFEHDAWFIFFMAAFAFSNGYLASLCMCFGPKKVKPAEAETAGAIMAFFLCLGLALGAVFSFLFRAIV

SMILES: O=C1C(Cl)=C(Cl)C(=O)c2ccccc21
- outcome [1]: inactive

SMILES: C(=NC1CCCCC1)=NC1CCCCC1
- AC50 [2]: 30.8 µM (active)

SMILES: CCN1CCC2(CC1)COc1cc3c(cc12)N(C(=O)c1ccc(-c2ccc(-c4nnc(C)o4)cc2C)cc1)CC3
- outcome [3]: inactive
- AC50 [2]: 3.01 µM (active)
- AC50 [4]: 1.11 µM (active)
- AC50 [5]: 7.47 µM (active)
- outcome [6]: inactive
- outcome [7]: inactive
- AC50 [8]: 6.34 µM (active)

SMILES: ClC1(Cl)C2(Cl)C3(Cl)C4(Cl)C(Cl)(Cl)C5(Cl)C3(Cl)C1(Cl)C5(Cl)C24Cl (configuration not stated)
- outcome [1]: inactive

SMILES: Nc1cccc2ccccc12
- outcome [2]: inactive

SMILES: O=Cc1cccc(Oc2ccccc2)c1
- AC50 [8]: 5.52 µM (active)

SMILES: Oc1ccc(-c2ccccc2)cc1
- AC50 [5]: 11.9 µM (active)
- AC50 [8]: 10.7 µM (active)

SMILES: COC(=O)c1sccc1S(=O)(=O)NC(=O)Nc1nc(C)nc(OC)n1
- outcome [1]: inactive

SMILES: CNC(=O)O/N=C/C(C)(C)S(C)=O (configuration not stated)
- outcome [1]: inactive

SMILES: CCN(CC)C(=O)Cl
- outcome [3]: inactive

SMILES: CC(C)(c1ccccc1)c1ccc(O)c(C(C)(C)c2ccccc2)c1
- outcome [9]: inactive
- outcome [8]: inactive

SMILES: O=C(O)C(F)(F)C(F)(F)C(F)(F)C(F)(F)C(F)(F)C(F)(F)F
- outcome [1]: inactive

SMILES: O=C(NCO)NCO
- AC50 [1]: 25 µM (active)

SMILES: CCC(=O)C(CC(C)N(C)C)(c1ccccc1)c1ccccc1 (configuration not stated)
- AC50 [2]: 2.1 µM (active)
- AC50 [7]: 11.3 µM (active)

SMILES: CCC[CH2][Sn]([CH2]CCC)([CH2]CCC)[O]C(=O)c1ccccc1
- AC50 [9]: 14.6 µM (active)
- AC50 [1]: 1.83 µM (active)
- outcome [1]: inactive

SMILES: O=C(O)C(F)(F)C(F)(F)C(F)(F)C(F)(F)C(F)(F)C(F)(F)C(F)(F)C(F)(F)C(F)(F)C(F)(F)F
- AC50 [1]: 6.31 µM (active)
